# Assay results as given in paper PMC5540273 (PLoS ONE, 2017).
# Columns and labels:
# Conditions in all cases: concentration: 1 μM, replicates: in singlicate; n = 1
# TNNI3K = system: TNNI3K
# TRKA = system: T1, TRKA
# T1 construct: gene NTRK1
# TRKB = system: TRKB
# TRKC = system: T2, TRKC
# T2 construct: gene NTRK3
# TRPM6 = system: TRPM6
# TSSK1B = system: TSSK1B
# TSSK3 = system: TSSK3
# TTK = system: TTK
# TXK = system: TXK
# [1] = system: TYK2(JH1domain-catalytic)
# [2] = system: TYK2(JH2domain-pseudokinase)
# TYRO3 = system: TYRO3
# ULK1 = system: ULK1
# ULK2 = system: ULK2
# ULK3 = system: ULK3
# VEGFR2 = system: T3, VEGFR2
# T3 construct: gene KDR
# VPS34 = system: T4, VPS34
# T4 construct: gene PIK3C3
# VRK2 = system: VRK2
# WEE1 = system: WEE1
# WEE2 = system: WEE2
# 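Note: KINOMEscan kinase panel screen.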
Compound,%Inh (TNNI3K) [%],%Inh (TRKA) [%],%Inh (TRKB) [%],%Inh (TRKC) [%],%Inh (TRPM6) [%],%Inh (TSSK1B) [%],%Inh (TSSK3) [%],%Inh (TTK) [%],%Inh (TXK) [%],%Inh [1] [%],%Inh [2] [%],%Inh (TYRO3) [%],%Inh (ULK1) [%],%Inh (ULK2) [%],%Inh (ULK3) [%],%Inh (VEGFR2) [%],%Inh (VPS34) [%],%Inh (VRK2) [%],%Inh (WEE1) [%],%Inh (WEE2) [%]
COc1cccc(C(=O)Nc2cccc(Oc3ccc4nc(NC(=O)C5CC5)cn4n3)c2)c1,87,0,0,0,17,6,0,13,37,0,0,47,0,0,11,99.9,22,0,0,20
Nc1n[nH]c2cnc(-c3ccccc3)cc12 [SB-642124],0,0,28,20,9,30,12,0,3,79,85,9,50,22,35,0,0,35,19,0
O=C(O)C(F)(F)F.O=C(O)C(F)(F)F.O=c1[nH]ccc2nc(N[C@@H]3CCCNC3)nc(Nc3ccc(S(=O)(=O)N4CCOCC4)cc3)c12 [GSK2177277],15,100,92.5,98,19,95.1,99.7,96.8,35,99.7,93.2,15,100,88,99.9,74,91.5,77,66,13
Fc1ccc(-c2ncn(C3CCNCC3)c2-c2ccnc(Oc3ccc(-c4ccccc4)cc3)n2)cc1 [SB-245391],42,13,0,19,19,0,15,22,8,32,84,0,54,26,46,12,30,41,0,58
CCc1ccc(-c2ccc3c(c2)-c2c(cnn2C)S(=O)(=O)N3C)cc1,0,0,0,0,1,5,0,0,0,0,0,5,0,0,0,14,45,7,0,0
Cc1ccc(C)c(NC(=O)NC2CCN(c3ccnc(Nc4ccc(F)cc4)n3)C2)c1 (centres unmarked) [GSK1379720],4,0,51,65,14,0,15,13,16,36,48,0,0,0,10,0,0,45,4,0
Cl.Cl.NCC(NC(=O)c1cc(-c2ccccc2)c(-c2ccnc3[nH]ccc23)s1)c1ccccc1 (centres unmarked) [GSK1321561],18,58,26,6,28,0,18,0,45,20,2,0,8,0,9,0,6,0,17,0
Cn1cc(-c2[nH]c3cc(NC(=O)[C@H](N)C4CCCCC4)cc4c3c2C=NNC4=O)cn1,54,91.6,64,57,11,73,23,0,32,95.1,87,73,68,98.9,97.6,90.7,80,0,65,98.2
COc1cc(Nc2nccc(-c3c(-c4cccc(NC(=O)c5c(F)cccc5F)c4)nn4ncccc34)n2)cc(OC)c1OC [GSK327238],55,48,0,0,54,11,19,10,93.6,88,0,100,14,0,30,96.1,11,11,10,5
COc1cccc(NC(=O)NC2CCN(c3ccnc(Nc4cc(OC)c(OC)c(OC)c4)n3)C2)c1 (centres unmarked) [GSK1379763],0,54,63,89,3,3,20,5,1,20,38,0,3,0,88,43,20,0,20,0
CC(=O)N1CCN(c2ccc(Nc3nccc(-c4sc(C(C)C)nc4-c4cccc(NS(=O)(=O)c5cccc(Cl)c5)c4)n3)cn2)CC1 [GSK1660437],22,45,0,0,41,10,4,56,20,29,0,40,37,4,62,26,0,0,0,0
C[C@@H](Oc1cc(-n2cnc3cc(-c4ccnc(NCCS(C)(=O)=O)c4)ccc32)sc1C(N)=O)c1ccccc1Cl [GSK907232],31,91,39,30,0,11,9,0,28,12,0,4,25,0,14,28,60,0,43,25
COC(=O)Nc1nc2ccc(Oc3ccc(NC(=O)Nc4cc(C(F)(F)F)ccc4F)cc3)cc2n1C.Cl [GW692089],72,100,84,96.5,0,0,0,17,0,26,18,0,0,0,0,43,0,56,2,0
Cl.c1ccc(-c2ccc3c(Nc4ccc5[nH]ncc5c4)ccnc3c2)nc1 [GW440137],0,0,16,17,25,12,7,3,74,14,32,0,12,0,11,66,0,0,0,5
Cc1cccc(NC(=O)Nc2ccc(Oc3ncnc4ccn(C)c34)cc2)c1,0,20,35,57,0,19,0,0,0,0,0,0,0,0,2,99.7,0,0,0,0
Cl.c1ccc(-c2ccc3c(Nc4ccc5[nH]ccc5c4)ccnc3c2)nc1 [GW440138],0,0,9,23,0,0,5,0,0,29,27,0,0,0,6,98.3,0,40,8,6
Cl.Cl.NCC(NCc1ccc(-c2ccnc3[nH]ccc23)s1)c1ccccc1 (centres unmarked) [GSK1321565],0,98.5,72,70,0,38,16,0,25,80,43,0,67,9,15,17,7,20,13,0
Cl.Cl.NCC(C(=O)Nc1cc(Br)c(-c2ccnc3[nH]ccc23)s1)c1ccccc1 (centres unmarked) [GSK1269851],12,19,28,31,7,21,4,0,0,22,18,0,23,0,15,0,0,0,0,22
COc1cc(Nc2nccc(-c3c(-c4cccc(NC(=O)c5c(F)cccc5F)c4)nn4ccccc34)n2)cc(OC)c1OC [GSK323521],3,78,35,40,16,0,20,10,0,0,0,0,0,0,18,0,12,0,0,6
Oc1cc(Nc2ccnc3cc(I)ccc23)ccc1F [GW552771],2,0,23,26,26,6,13,0,94.5,32,25,54,9,0,29,31,0,36,0,0

Compound,%Inh (TNNI3K) [%],%Inh (TRKA) [%],%Inh (TRKB) [%],%Inh (TRKC) [%],%Inh (TRPM6) [%],%Inh (TSSK1B) [%],%Inh (TSSK3) [%],%Inh (TTK) [%],%Inh (TXK) [%],%Inh [1] [%],%Inh [2] [%],%Inh (TYRO3) [%],%Inh (ULK1) [%],%Inh (ULK2) [%],%Inh (ULK3) [%],%Inh (VEGFR2) [%],%Inh (VPS34) [%],%Inh (VRK2) [%],%Inh (WEE1) [%],%Inh (WEE2) [%]
COc1ccc(CNC(=O)NC2CCN(c3ccnc(Nc4ccc(F)cc4)n3)CC2)cc1 [GSK1379788],0,0,0,6,0,1,18,0,3,21,35,0,0,0,0,0,17,14,39,0
O=C(Nc1ccccc1F)NC1CCN(c2ccnc(Nc3ccc(F)cc3)n2)CC1 [GSK1379800],0,0,0,6,0,1,22,0,46,28,43,0,0,0,6,0,0,4,21,0
COCCOCCOc1cc2ncc3c4ccc(C#N)cc4[nH]c3c2cc1OC,9,98,90,78,0,0,0,26,4,0,41,8,79,99.4,65,0,0,9,3,15
c1ccc(-c2n[nH]cc2Nc2ccnc3ccccc23)nc1 [GW694077],0,74,26,21,15,12,28,64,0,92,96.6,0,17,12,8,23,39,50,0,0
COc1ccc(Nc2nccc(NCCNC(=O)c3cc4ccccc4s3)n2)cc1 [GSK1379896],13,18,0,0,34,0,20,0,0,25,0,11,14,0,0,0,18,17,14,0
COc1cc(Nc2nccc(N3CCC(NC(=O)c4cc5ccccc5s4)C3)n2)cc(OC)c1OC (centres unmarked) [GSK1379760],0,21,0,35,17,0,26,0,0,28,6,0,1,0,64,0,33,20,8,0
CC(C)c1nc(-c2cccc(NS(=O)(=O)c3c(F)cccc3F)c2F)c(-c2ccnc(Nc3ccc(N4CCOCC4)nc3)n2)s1 [GSK2008607],92.7,87,0,51,57,0,34,82,95.2,94.9,17,100,63,83,98.9,94.5,0,0,0,0
c1ccc(-c2cnc3nccnn23)cc1 [AH20685],0,0,17,0,29,0,9,0,0,0,3,0,5,0,0,0,0,0,33,0
Cl.NC(=O)c1cccc(Nc2nccc(Nc3ccc(Oc4c(Cl)cccc4Cl)c(Cl)c3)n2)c1 [GW659009],0,20,7,11,36,8,88,10,0,21,0,0,35,0,4,0,0,2,0,0
C[C@@H]1CC[C@@H](C(=O)Nc2ccccc2)CN1c1cc(-c2ccc3c(N)n[nH]c3c2)nc(N)n1 [GSK2286062],0,12,0,13,0,0,0,9,0,15,2,0,8,0,4,0,0,1,0,0
c1ccc(Oc2ccc(Nc3ccnc4cc(-c5ccc(CNCCN6CCOCC6)o5)ccc34)cc2)nc1 [GW567145],0,100,53,42,14,0,2,7,1,0,13,0,14,0,7,0,2,30,1,0
COc1ccc(-c2coc3ccc(-c4nnc(SCc5ccc(OC)c(C(F)(F)F)c5)o4)cc23)cc1,0,5,10,0,1,0,0,1,0,27,1,16,0,6,16,17,11,0,0,0
Cc1ccc(F)c(C(=O)Nc2cccc(-c3nn4ccccc4c3-c3ccnc(Nc4cccc(F)c4)n3)c2)c1F [GSK361061],37,33,0,0,36,10,19,39,52,0,0,86,100,0,11,42,7,0,22,11
FC(F)(F)c1ccc(/C=C/c2cncnc2Nc2ccc3[nH]c(Cc4ccccc4)nc3c2)cc1 [GW709199],0,0,8,0,0,0,0,0,0,41,34,0,0,0,10,0,39,3,23,35
CNC(=O)c1ccccc1Nc1nc(Nc2ccc(N3CCOCC3)cc2)ncc1Cl.Cl [GSK1576028],50,100,96.6,97.1,75,15,17,95,97.6,99.9,99.7,85,99.6,81,99.8,90,0,21,99.7,100
CCCCc1nn2ncccc2c1-c1ccnc(Nc2ccc(N3CCN(C)CC3)cc2)n1 [GW684941],41,88,78,66,61,9,7,50,74,44,93,1,23,6,17,94,15,50,4,9
Cc1cccc(Nc2nc(N[C@H]3CCNC3)ncc2C(N)=O)c1.Cl [GSK2197149],0,93.3,0,18,34,13,29,29,15,46,97.7,0,30,11,42,0,13,22,0,8
O=C(Nc1cccc(Oc2ccc3nc(NC(=O)C4CC4)cn3n2)c1)c1ccccc1C(F)(F)F,4,0,0,0,0,7,0,26,17,5,0,36,0,0,1,99.8,0,0,22,0
Cn1cc(-c2ccc3c(c2)CCN3C(=O)Cc2cccc(F)c2)c2c(N)ncnc21 [GSK2603358],0,34,55,50,0,5,11,67,25,22,64,0,14,0,27,75,0,23,0,0
CCn1c(-c2nonc2N)nc2c(C#CC(C)(C)O)nc(OC[C@H](N)c3ccccc3)cc21 [GSK943949],0,18,0,18,0,49,82,15,8,19,0,0,0,0,1,1,16,0,1,2
